Screening results as filed in PubChem.
14-3-3 Bad PPI = inhibitors of 14-3-3 zeta/Bad binding, primary screen, biochemical, TR-FRET, bovine 14-3-3 zeta; 14-3-3 protein zeta/delta (Bos taurus), P63103; TR-FRET 14-3-3zeta/Dy647-pBad peptide displacement, 1 h; inhibition, % at 21.7 µM; hit rate 0.71% among 220,000; AID 781, 2007;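 active = inhibition above about 70%, limit read from the data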;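 note: 0% = full 14-3-3 plus peptide FRET controls and 100% = background without 14-3-3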
Mcl1 Bid PPI = Mcl-1/Bid binding inhibitors, primary screen, biochemical, TR-FRET, 1536-well. AID 1021, 2008. Induced myeloid leukemia cell differentiation protein Mcl-1 (Homo sapiens), Q07820. inhibition, % at 21.7 µM. hit rate 0.97% among 220,000. TR-FRET Mcl-1/Bid-Dy647 peptide binding;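 active = compounds that cut the binding signal by more than half at the single screening dose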;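 note: His-tagged Mcl-1 with europium anti-His antibody binding Bid BH3 peptide; 0% = Mcl-1 plus peptide wells and 100% = peptide-only wells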
Mcl1-Noxa inh = Mcl-1/Noxa binding inhibitors, primary screen, biochemical, TR-FRET, 1536-well; inhibition, % at 21.7 µM; Induced myeloid leukemia cell differentiation protein Mcl-1 (Homo sapiens), Q07820; TR-FRET Mcl-1/Noxa peptide binding, 2 h; hit rate 1.5% among 220,000;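 active = compounds that cut the protein-peptide binding signal by more than 50% relative to plate controls in a single-dose test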;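 note: His-tagged Mcl-1 with rhodamine Noxa BH3 peptide and terbium anti-His antibody; 0% = Mcl-1 plus Noxa peptide wells and 100% = peptide-only wells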
NCF1 inh = p47phox/p22phox peptide binding inhibitors, primary screen, biochemical, uHTS, NADPH oxidase regulatory subunit. fluorescence polarization, 2 h. inhibition, % at 24.7 µM. hit rate 0.53% among 220,000. AID 1274, 2008;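 note: 0% = p47phox with labelled peptide and 100% = labelled peptide alone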
Bim-Mcl-1 = inhibitors of Bim peptide binding to Mcl-1, primary screen, biochemical, bead-based flow cytometry, multiplex. inhibition, % at 10 µM. Bim peptide-Mcl-1 binding. Induced myeloid leukemia cell differentiation protein Mcl-1 (Homo sapiens), Q07820. hit rate 0.1% among 190,000; in the data active = inhibition above about 40%;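 note: 0% = no compound tracer wells and 100% = peptide blocker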
eIF4E-4G inh = eIF4E–eIF4G protein interaction inhibitors, primary screen, biochemical, uHTS, TR-FRET, eIF4GI fragment; Eukaryotic translation initiation factor 4E (Mus musculus) + Eukaryotic translation …; TR-FRET eIF4E-eIF4GI(517-606) binding, 2 h; inhibition, % at 21.7 µM; hit rate 0.37% among 220,000;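 note: 0% = full FRET control wells and 100% = background wells lacking eIF4GI fragment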
* = called active by the depositor; nt = no result given; [ ] = dose if it differs, or a comment. Shown are actives, neighbours in structure and some others; about 3.3% of the full set was active somewhere.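 Rule for the calls, unless noted: active = inhibition above about 30% (limit read from the data); inactive = the rest.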

SMILES	14-3-3 Bad PPI	Mcl1 Bid PPI	Mcl1-Noxa inh	NCF1 inh	Bim-Mcl-1	eIF4E-4G inh
O=c1/c(=C\c2cccn2-c2ccccc2)sc2nc3ccccc3n12	12	-6	nt	-30	5	-58
CC(C(=O)Nc1ccc2c(c1)OCCO2)N(C)Cc1c(F)cccc1Cl (centres undefined)	97*	-38	5	-10	1	-3
Cc1c(C(=O)NCc2ccccn2)oc2ccc(S(=O)(=O)N3CCOCC3)cc12	1	-6	9	50*	-2	-4
CCn1c(-c2cc3c(C(F)(F)F)nn(C)c3s2)n[nH]c1=S	7	-33	72*	-7	-2	16
Cc1cc(C)n2c(Br)c(CSc3nc4ccccc4s3)nc2n1	-4	3	28	-3	-2	8
CC(=O)Nc1ccc(N=Cc2c(O)c(C(=O)Nc3ccccc3)cc3ccccc23)cc1	49	71*	84*	-229	-2	30*
CCN1CCN(Cc2ccc(NC(=O)c3cc(NC(=O)c4cc(-c5ccc(OC)cc5)n[nH]4)cc(OC)c3)cc2C(F)(F)F)CC1	-14	-29	-56	38*	nt	23
O=C(O)c1cc(-c2ccc(/C=C3\NC(=O)N(c4ccccc4)C3=O)o2)ccc1Cl	8	-14	73*	-58	nt	1
Cn1c(=O)c2c(ncn2CC(=O)OCC(=O)NC(c2ccccc2)c2ccccc2)n(C)c1=O	-4	-5	-7	-5	0	-1
CC(=O)c1ccc(Nc2ncnc3c2oc2ccccc23)cc1	72*	21	30	-5	-3	-7
CCn1c(P(C)(=O)O)nc2cc(NC(=O)c3ccccc3Cl)ccc21	-6	-25	1	-14	3	1
N/C(=N\OC(=O)COc1ccc2ccccc2c1)c1cccnc1	2	61*	3	3	-6	3
CCN1CCN(C(c2cc(OC)ccc2OC)c2nnnn2Cc2ccccc2)CC1 (centres undefined)	79*	-19	29	-12	2	8
Cc1nn(-c2ccccc2)c2sc(C(=O)O)cc12	23	9	2	-3	0	7
COc1cnn(-c2ccccc2)c(=O)c1SCc1ccc(Cl)cc1Cl	-7	-48	85*	-6	-5	-8
CCOC(=O)c1cnc(-n2nc(C)cc2C)nc1Nc1ccc(N(C)C)cc1	8	-14	72*	-1	8	-3
Cn1ccc(/C=N/N=C2/NC(=O)CS2)n1	-7	-32	4	-11	nt	-3
O=C(O)C(Cc1ccccc1)N1C(=O)/C(=C/c2ccccc2)SC1=S (centres undefined)	-1	17	21	-2	-5	13
CCCS(=O)(=O)N1CCN(CC2CC3C=CC2C3)CC1 (centres undefined)	72*	-8	18	-2	2	2
O=C(Nc1ccccc1C(=O)O)c1cccc(NC(=O)c2ccc(Br)o2)c1	8	16	36	-16	-2	-3
NC(=O)c1sc2nc3c(c(-c4ccco4)c2c1N)CCC3	13	-26	25	-13	10	5
Cc1cc(N/N=C/c2ccc(O)c(C)c2O)nc(-c2ccccc2O)n1	26	75*	89*	-5	-2	-2
O=C(OC(C(=O)NCc1ccco1)C(OC(=O)c1ccccc1)C(=O)NCc1ccco1)c1ccccc1 (centres undefined)	-14	-33	-4	-5	-3	12
O=C1CSC(c2ccccn2)N1c1ccc(F)cc1F (centres undefined)	-15	-21	7	4	-4	-1
CN(C)c1cccc(NC(=O)C2(C)CC2(Cl)Cl)c1 (centres undefined)	-5	-68	39	-3	84*	-2
SMILES	14-3-3 Bad PPI	Mcl1 Bid PPI	Mcl1-Noxa inh	NCF1 inh	Bim-Mcl-1	eIF4E-4G inh
CCCCC(=O)Nc1ccc(C(=O)NN2C(=O)c3ccccc3C2=O)cc1	10	-13	2	-3	-8	1
COc1ccc(OC)c(NC(=O)COC(=O)c2cc3c(s2)CCC3)c1	43	-68	72*	-9	95*	37*
COC(=O)N/N=C/c1cc(OC)c(O)c([N+](=O)[O-])c1	-18	-23	32	-4	-3	0
O=C(NN1CCOCC1)c1cc(-c2ccc(Br)cc2)nc2ccccc12	-19	-10	8	5	-6	58*
CC1CC(CCC(=O)NC(=S)Nc2ccc(Cl)cn2)C(=O)O1 (centres undefined)	-9	-37	1	0	-1	0
COc1ccc(NC(=O)CCS(=O)(=O)c2cccc3nonc23)c(OC)c1	-2	-5	6	80*	-1	0
COC(=O)c1ccccc1NC(=O)COC(=O)/C=C/c1ccco1	6	95*	9	-1	-2	6
O=C(CNC(=O)c1ccco1)NCC(=O)OCc1ccccc1Br	-13	-12	-14	0	43*	6
CCCN1C(=O)/C(=C\C=C2\N(CC)c3ccccc3C2(C)C)SC1=S	-4	-15	-14	-240	-6	1
COc1ccc(NC(=O)Cc2c(SC)c3ccccc3n2Cc2ccccc2)cc1	3	-4	78*	9	-4	0
CCc1nnc(NC(=O)CSc2ccc(-c3ccco3)nn2)s1	5	-36	59*	3	-2	20
CC(=O)NS(=O)(=O)c1ccc(NC(=O)c2oc3c(Cl)cccc3c2C)cc1	0	10	21	-9	nt	0
COc1ccc(CC(=O)NNc2ncnc3c2cnn3-c2ccc(C)cc2)cc1OC	6	-32	1	-44	25	-6
C[n+]1cccc(C2C(C#N)=C(N)Oc3c2ccc2ccccc32)c1 (centres undefined)	7	-23	-1	-17	nt	3
Cc1cc(N=Cc2c(O)ccc3ccccc23)no1	14	-15	30	-4	-2	3
NC(=O)CC(NC(=O)Cc1ccc(Br)cc1)c1ccc(NC2CCC2)c([N+](=O)[O-])c1 (centres undefined)	0	-50	51*	0	nt	1
COc1ccc2nc(-c3ccc(Cl)cc3)cc(C(=O)O)c2c1	3	-4	10	-5	nt	0
N#C/C(=C1\CCCN1)c1nc2ccccc2c(=O)[nH]1	6	5	15	-12	0	0
Cc1cc(C2=NNC(=NCCc3ccccc3)SC2)c(C)n1-c1c(C)n(C)n(-c2ccccc2)c1=O	8	-141	8	-39	nt	-11
